# PNC inhibitor: perinucleolar compartment assembly inhibition. PC3M PTB-GFP, PNC prevalence imaging, 16 h; hits give low values. activity change (PNC), negative = inhibition, % at 10 µM. 140,000 compounds, 3.1% hits;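 active means readout at or below -70, meaning at least 70% loss of cells showing the perinucleolar compartment, a nuclear body marking cancer cells; inconclusive means readout between -30 and a set limit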;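 further: plate controls were DMSO wells for no effect and camptothecin positive control wells for full effect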
#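 Read-out is percentage of cells bearing a perinucleolar compartment, from automated 20x imaging of fixed, Hoechst-stained PC3M PTB-GFP cells. Cells were seeded 4 h, then exposed 16 h to compound (23 nl of library stock) in duplicate plates.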
# 12-hLO inh: 12-hLO (ALOX12) enzyme inhibition; purified 12-hLO, xylenol orange hydroperoxide absorbance; P18054; Potency, µM (top dose mostly 57.1 µM), for inactives: top-dose activity change, negative = inhibition, actives largely listed as inhibitors; 150,000 compounds, 0.12% hits; AID 1452; further: potency means the concentration at half of the fitted maximal effect; nearly all actives have a fitted effect of over 55% in size
#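 Hydroperoxide formation by human 12-lipoxygenase from 40 uM arachidonic acid was followed colorimetrically via ferric-xylenol orange complex, using the 573/405 nm absorbance ratio. Enzyme concentration was 150 nM, with 30 min reaction at room temperature.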
# ALOX15B inhib: 15-hLO-2 (ALOX15B) enzyme inhibition | AID 881 | O15296 | 110,000 compounds, 0.56% hits | Potency, µM (top dose mostly 57.1 µM), for inactives: at the highest dose activity change, negative = inhibition, actives largely listed as inhibitors | purified 15hLO-2, xylenol orange hydroperoxide absorbance; further: potency means the concentration at half of the fitted maximal effect; nearly all actives have a fitted effect of over 60% in size
# Target sequence (O15296 whole entry, looked up): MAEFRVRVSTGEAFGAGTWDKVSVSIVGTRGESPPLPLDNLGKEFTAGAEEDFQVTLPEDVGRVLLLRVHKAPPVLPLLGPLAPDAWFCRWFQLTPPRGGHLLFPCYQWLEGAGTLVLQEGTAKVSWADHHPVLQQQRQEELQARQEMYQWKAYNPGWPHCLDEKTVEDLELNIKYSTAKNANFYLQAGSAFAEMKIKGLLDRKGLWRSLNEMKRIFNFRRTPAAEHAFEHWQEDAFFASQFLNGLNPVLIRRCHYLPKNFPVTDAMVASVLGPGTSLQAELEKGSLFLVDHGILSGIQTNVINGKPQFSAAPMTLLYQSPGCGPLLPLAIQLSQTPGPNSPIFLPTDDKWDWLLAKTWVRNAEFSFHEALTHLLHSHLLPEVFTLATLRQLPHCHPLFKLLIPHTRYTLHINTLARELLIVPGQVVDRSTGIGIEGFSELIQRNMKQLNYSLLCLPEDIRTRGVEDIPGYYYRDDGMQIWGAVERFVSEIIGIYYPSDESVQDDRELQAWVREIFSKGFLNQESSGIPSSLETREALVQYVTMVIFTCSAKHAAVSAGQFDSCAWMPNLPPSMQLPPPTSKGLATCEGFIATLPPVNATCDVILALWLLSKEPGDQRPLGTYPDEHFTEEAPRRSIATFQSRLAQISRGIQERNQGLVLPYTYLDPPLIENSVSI
#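 Purified human 15hLO-2 (50 nM) preincubated 15 min with compound, then 45 uM arachidonic acid for 90 min at RT in 25 mM Hepes pH 7.5, 0.01% Triton X-100. Hydroperoxide detected by Fe-xylenol orange; 573/405 nm absorbance ratio.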
# An asterisk follows results filed as active; ? = inconclusive; . = no result shown; [ ] = remark or other dose. The list is not random: actives were taken first. Their share in the collection is about 3.2%. Unless noted, the call rests on the fitted dose curve; in most records, active means well fitted curve in the direction sought with a large enough effect; inconclusive means small, poorly fitted or top-dose-only effect, or another doubt; inactive means no such curve, though single readings can be large; an effect the other way counts as inactive or inconclusive. Unless noted, on the % scale 0 is the no-effect control and ±100 the full control effect.
SMILES,PNC inhibitor,12-hLO inh,ALOX15B inhib
CCCc1cc2c(n1Cc1cc(F)cc(F)c1)C(C)C1CN(C(=O)c3ccccc3)C(C)(C(=O)OC)C21 (stereo unspecified),.,-6%,-13%
Cc1[nH]c2ccccc2c1C(=O)COC(=O)Cn1c(C(F)(F)F)nc2ccccc21,-105*,-6%,.
CC(=O)[C@]1(O)CC[C@@H]2[C@H]3C[C@@H](C)C4=CC(=O)CC[C@@]4(C)[C@H]3[C@@H](O)C[C@]21C,.,-2%[11.4 µM],-3%[11.4 µM]
COc1cc(C=O)ccc1OCCOCCOc1ccccc1Cl,2,-10%,1%
CC1Oc2ccccc2N(CC(=O)N(Cc2ccccc2)Cc2ccccn2)C1=O (stereo unspecified),?,-6%,7%[2.29 µM]
Cc1nn(Cc2ccc(Cl)cc2)c(C)c1NC(=O)c1ccc([N+](=O)[O-])cc1,-84*,2%,.
CCN1C2=C(C(=O)CCC2)C(c2ccc(O)c(Br)c2)C2=C1CCCC2=O,25,-7%,-10%
COC(=O)C1CCN(c2nc3ccccc3nc2C(C#N)C(=O)OCC(C)C)CC1 (stereo unspecified),-83*,-2%,0%
COCC(C)NC(=O)c1cc(-c2ccc(OC)c(OC)c2)on1 (stereo unspecified),-83*,-1%,9%[11.4 µM]
Cc1ccc(NC(=O)CCN2C(=O)CSC2=O)cc1,-17,0%,.
Cc1cccc(NS(=O)(=O)c2ccc(C)c(C(=O)OCC(=O)Nc3cc(C)on3)c2)c1,-100*,-5%,-10%
Cc1cc2cc(CN(CCCO)S(=O)(=O)c3cccc4nsnc34)c(=O)[nH]c2cc1C,28,-6%,7%
Cc1oc2c(c1C(=O)Nc1cccc(C(=O)O)c1)CCCC2,-108*,2%,-2%
CC#CCN1c2ccccc2[C@]23C[C@@H](C(=O)OC)N(S(=O)(=O)c4ccc(C#N)cc4)C2=NC(C(=O)OC)=C(C(=O)OC)[C@H]13,.,-2%[11.4 µM],.
CCOC(=O)N/N=C(\C)c1ccc(C)c([N+](=O)[O-])c1,0,-2%,.
O=C(Nc1cccc(-c2nc3cccnc3s2)c1)C1c2ccccc2Oc2ccccc21,-119*,3%,.
C=CCn1cnc2scc(-c3ccc(CC)cc3)c2c1=O,11,-7%,-2%
CCOC(=O)C1(C(C)C)Oc2ccccc2C(c2ccc(OC)cc2)=C1C(=O)OC (stereo unspecified),.,-2%[0.00818 µM],6%[0.0915 µM]
COc1ccc(-n2nc3ccccc3n2)cc1,14,-7%,-8%
O=C(NC1CCCCCCC1)c1ccccc1-c1ccccc1,-113*,1%,.
CCN(c1ccccc1)S(=O)(=O)c1ccc(F)cc1C,?,0%,10%[2.29 µM]
Cc1ccccc1NC(=O)CN1C(=O)S/C(=C\c2cccn2-c2cccc(C(=O)O)c2)C1=O,?,-10%,25µM*
CCOC(=O)c1[nH]c(C)c(C(=O)Nc2cc(OC)ccc2OC)c1C,-107*,3%,1%[2.29 µM]
CC(NC(=O)c1ccccc1NC(=O)CSc1nnnn1C)c1ccccc1 (stereo unspecified),?,1%,0%
CCCn1c(-c2ccc(F)cc2)nc2c(NCCCCN(CC)CC)nc(C)nc21,.,3%,3%
SMILES,PNC inhibitor,12-hLO inh,ALOX15B inhib
Nc1ccc(C(=O)Nc2ccco2)cc1,-100*,-1%,.
Cc1nc(C)c(C(=O)N/N=C/c2c[nH]c3ccccc23)s1,-87*,-3%,-8%
COc1ccc(COC2OC[C@]3(C)[C@H]4C5=C(CN3C(=O)OC(C)(C)C)[C@H](C)C(CO)C(CO)C5CC[C@@H]24)cc1 (stereo partly specified),.,0%,-1%
N#CCCn1c(=O)c(-c2cccc(C#N)c2)nc2cnc(Oc3cccc(Cl)c3)nc21,.,.,-7%
O=C(CNC(=O)c1ccc(S(=O)(=O)N2CCCC2)cc1)N/N=C/c1c(Cl)cccc1Cl,-13,-3%,.
CCCCCCCC/C=C\CCCCCCCC(=O)NCCCC(=O)O,.,5%,.
Cc1nc(C)c(C(=O)N/N=C/c2cn(C)c3ccccc23)s1,-5,-3%,-2%
CCOC(=O)c1ccc(N=C2C(=S)N(c3ccc(C(=O)OCC)cc3)C(=N)N2/N=C/c2ccccc2)cc1,-86*,-5%,.
CCCCCCCN1N=C(C)C(C(=O)c2ccccc2)C1=O (stereo unspecified),-85*,-19%,-5%
CCc1ccc(C(=O)CN2C(=O)NC(C)(CCc3ccccc3)C2=O)cc1 (stereo unspecified),?,4%,.
Cc1ccc(-n2c(SCC(=O)NCc3ccco3)nc3sc(C)c(C)c3c2=O)cc1,-7,0%,.
O=C(O)C1(O)C[C@H](O)C(O)[C@@H](O)C1 (stereo partly specified),.,-2%,-5%
COc1ccc(S(=O)(=O)N2CCN(c3ccc(C)cc3C)CC2)cc1OC,-83*,-3%,-3%
CCc1cc(C(=O)N/N=C/c2c(C)[nH]c3ccccc23)cs1,25,-8%,.
O=C(COC(=O)c1ccccc1)Nc1cccc(S(=O)(=O)NC2=NCCCCC2)c1,-23,4%,.
O=C(c1cccnc1)N1CCCc2ccccc21,13,-3%,-4%
COc1ccc2nc3oc(C(=O)N4CCCCC4)cc3cc2c1,-100*,4%,.
CC(C)Sc1nnc(CNC(=O)C23CC4CC(CC(C4)C2)C3)n1Cc1ccccc1,-17,-2%,.
CC(=O)NCCC(=O)Nc1sc2c(c1-c1nc3ccccc3[nH]1)CCCC2,-80*,1%,15%
COc1ccc(CCNC(=O)CSc2nnc(NC(C)=O)s2)cc1OC,0,0%,.
Cc1ccccc1-n1c(SCc2c(C)noc2C)nnc1-c1cccnc1,?,-6%,-3%
O=c1c(-c2ccc(O)cc2)coc2cc(OC3OC(CO)C(O)C(O)C3O)ccc12 (stereo unspecified),5,-3%,.
CN(C)C(=O)c1ccc(-c2nc(N3CCOCC3)c3ccccc3n2)cc1,.,.,-8%
O=C(NC1CCCCC1)N1CCCCCCC1,17,-5%,0%
O=C(NCc1ccccn1)c1coc(=O)c(Br)c1,-87*,-3%,8%
SMILES,PNC inhibitor,12-hLO inh,ALOX15B inhib
CN1CCN(c2ccnc(-c3cccc(NS(C)(=O)=O)c3)n2)CC1,.,1%,0%
COC(=O)c1c(NC(=O)CSc2nc(-c3ccco3)cc(C(F)(F)F)n2)sc2c1CCCC2,-24,-7%,0%
CCCc1cc(C(=O)N/N=C/c2ccc(C)o2)c2ccccc2n1,-1,-8%,?
CCN(CC)[C@@H](C)CN1c2ccccc2Sc2ccccc21,.,?,13µM*
Cc1ccc(N(CC(=O)NCCSc2nc3ccccc3s2)S(=O)(=O)c2ccccc2)c(C)c1,?,-4%,.
COC(=O)c1cc(Cl)c(NC(=O)c2ccc(F)cc2)cc1OC,68,1%,.
Cc1cc(Nc2ncc(Cl)cc2Cl)n(-c2ccccc2)n1,-14,3%,.
CCn1nnnc1SCC(=O)Nc1ccc(OC)cc1,-100*,1%,.
COc1cccc(C(=O)Nc2c(F)c(F)c(F)c(F)c2F)c1,-14,-6%,-27%
O=C(COC(=O)Cn1cnc2ccccc21)Nc1ccc2c(c1)C(=O)c1ccccc1C2=O,36,-4%,.
N#CCC1c2ccccc2CCN1C(=O)Nc1cccc(Cl)c1 (stereo unspecified),25,-1%,1%
CCCNC(=O)CSc1nc(-c2cccs2)cc(C(F)(F)F)n1,-26,3%,-11%
O=C(NCCN1C(=O)S/C(=C\c2ccccc2)C1=O)c1cc(S(=O)(=O)N2CCOCC2)c(Cl)cc1Cl,7,-3%,.
CCNCC(=O)N1c2ccccc2CCc2ccc(NC(C)=O)cc21,-105*,5%,.

# Screening data (PubChem BioAssay)
